PMP22 txn: PMP22 gene transcription modulation | S16 Pmp22-F2sN Schwann cells, FLuc/NLuc coincidence luminescence, 24 h | Potency, µM (top dose mostly 57.5 µM), actives largely listed as inhibitors | actives 2% (n = 43,000); active means clear falling dose curves in both reporters; inconclusive means both reporters move, but less clearly or upward; inactive means either reporter flat; the % is the NLuc reporter signal
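S16(c9) Schwann cells with FLuc/NLuc coincidence reporter in the Pmp22 3' UTR; compounds pin-transferred, 24 h at 37C. Dual-luciferase read: FLuc first, then NLuc after Stop&Glo, each 10 min at room temperature.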
pS6 MEF inh: reduces mTORC1 signaling in Tsc2 and p53 null MEF cells; Tsc2-/- p53-/- MEF, phospho-rpS6 immunofluorescence/PI, 24 h; Potency, µM (titrated, usually from 38.3 µM), hits mostly inhibitors; actives 0.78% (n = 44,000); AID 493208; further: nearly all actives have a fitted effect of over 50% in size
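Compounds act on Tsc2-/-, p53-/- fibroblasts carrying an empty vector for 24 h before fixation and dual staining for phospho-S6 and DNA (propidium iodide). Values are percentages of cells above a rapamycin-defined pS6/PI threshold.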
GALK inhibitor: GALK (human) enzyme inhibition; 44,000 tested, under 10 active; recombinant GALK, Kinase-Glo ATP luminescence, 1 h; Potency, µM (doses to about 57.5 µM), usual class: inhibitors; P51570
Target sequence (P51570 whole entry, looked up): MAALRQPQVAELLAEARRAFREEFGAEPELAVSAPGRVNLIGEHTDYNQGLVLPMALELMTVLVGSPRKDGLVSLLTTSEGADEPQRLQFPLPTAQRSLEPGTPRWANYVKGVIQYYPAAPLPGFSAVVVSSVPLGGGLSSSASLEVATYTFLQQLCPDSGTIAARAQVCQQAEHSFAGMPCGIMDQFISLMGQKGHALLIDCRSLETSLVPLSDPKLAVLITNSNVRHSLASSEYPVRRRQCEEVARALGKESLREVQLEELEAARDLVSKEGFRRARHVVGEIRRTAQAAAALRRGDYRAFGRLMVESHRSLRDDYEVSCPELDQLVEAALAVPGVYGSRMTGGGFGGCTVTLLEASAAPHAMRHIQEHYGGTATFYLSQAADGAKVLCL
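Human GALK (5 nM) was incubated with 35 uM ATP and 100 uM galactose in 20 mM HEPES pH 8.0 with MgCl2, NaCl, DTT and BSA for 1 h at room temperature. Remaining ATP was measured by Kinase-Glo Plus luminescence.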
S16 F2sN tox: S16 Schwann cell cytotoxicity. S16 Pmp22-F2sN Schwann cells (luciferase reporters placed in the Pmp22 gene) viability, CellTiter-Glo, 24 h. Potency, µM (top dose mostly 57.5 µM), most hits filed as cytotoxic. actives 0.48% (n = 43,000); further: nearly all actives have a fitted effect of over 65% in size
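S16 Schwann cells carrying the Pmp22-F2sN reporter, seeded in 1536-well format, were exposed to library compounds for 24 h at 37C. Viability was read as CellTiter-Glo luminescence after 15 min at room temperature.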
PTAP-TSG101 blk: blocks PTAP binding to human TSG101, validation | Q99816 | Fluorescence polarization, FITC-PTAP peptide/Tsg101, 20 min | Potency, µM (top dose mostly 115 µM), most hits filed as inhibitors | 44,000 tested, under 10 active
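FITC-labeled PTAP peptide (50 nM final) binding to Tsg101 binding domain (10 uM final) read by fluorescence polarization after 20 min at r.t. in HEPES pH 7.5 buffer. Actives by CRC class, <25 µM.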
NLuc saturating: inhibits NanoLuc at saturating substrate, PMP22 counter-screen | shares compounds with PMP22 txn | Secreted NLuc enzyme (filtered S16 cell medium), Nano-Glo luminescence | Potency, µM (series often up to 57.5 µM), most hits filed as inhibitors | actives 4% (n = 690)
NLuc Km counter: NanoLuc inhibition at Km substrate, PMP22 artifact check; shares compounds with PMP22 txn; secreted NLuc enzyme, coelenterazine luminescence, Km conditions; actives 5% (n = 690); Potency, µM (highest dose often 57.5 µM), actives largely listed as inhibitors
FLuc ctr PMP22: firefly luciferase enzyme inhibition artifact for PMP22 screen. shares compounds with PMP22 txn. purified P. pyralis FLuc, luminescence, 10 min. Potency, µM (titrated, usually from 57.5 µM), most hits filed as inhibitors. 690 tested, under 10 active. AID 1508640
S16 F2sN tox cnf: S16 Schwann cell cytotoxicity, confirmatory | shares compounds with PMP22 txn | S16 Schwann cells viability, CellTiter-Glo ATP luminescence, 24 h | Potency, µM (doses to about 57.5 µM), usual class: cytotoxic | actives 7% (n = 690)
PMP22 txn conf: confirmation of modulators of PMP22 gene transcription in S16 cells; S16 Schwann cells Pmp22-F2sN, dual luciferase, 24 h; Potency, µM (top dose mostly 57.5 µM), most hits filed as inhibitors; shares compounds with PMP22 txn; actives 22% (n = 690); active means clear falling dose curves in both reporters; inconclusive means both reporters move, but less clearly or upward; inactive means either reporter flat; the % is the FLuc reporter signal
Hits are given with their value; i = inactive; ? = inconclusive; nt = no result shown. In the library only some 2.8% were active in any assay of this set; here they are far more common. Unless noted, the call rests on the fitted dose curve; in most records, active means well fitted curve in the direction sought with a large enough effect; inconclusive means small, poorly fitted or top-dose-only effect, or another doubt; inactive means no such curve, though single readings can be large; an effect the other way counts as inactive or inconclusive.

SMILES	PMP22 txn	pS6 MEF inh	GALK inhibitor	S16 F2sN tox	PTAP-TSG101 blk	others
O=C(CSc1ccc2nnc(CCNS(=O)(=O)c3ccccc3)n2n1)Nc1ccccc1C(F)(F)F	i	i	i	i	i
CCCCOc1ccc(C(C)NC(=O)c2cccc(Nc3nc4ccccc4n4nnnc34)c2)cc1 (configuration not stated)	5.3µM	i	i	?	i	NLuc saturating=i;NLuc Km counter=i;FLuc ctr PMP22=i;S16 F2sN tox cnf=27µM;PMP22 txn conf=10µM
COc1cc2nc(Nc3ccc(C)c(C)c3)nc(N)c2cc1OC	?	?	i	?	i
Clc1cccc(N2CCN(c3ncnc4c3nc3n4CCCC3)CC2)c1	?	i	i	?	i
COc1ccc(N2CCN(C(=O)C(C)n3nc(C)c4sc5ccccc5c4c3=O)CC2)cc1 (configuration not stated)	?	1.3µM	i	i	i
COCCn1c(SCc2ccccc2F)nc2c([nH]c3ccccc32)c1=O	11µM	i	?	i	i	NLuc saturating=i;NLuc Km counter=i;FLuc ctr PMP22=i;S16 F2sN tox cnf=i;PMP22 txn conf=?
COc1ccc(CNC(=O)c2cc(-c3ccc(OC)cc3)nc3n[nH]c(-c4cccc([N+](=O)[O-])c4)c23)cc1	?	i	i	i	i
Cc1nc2c(-c3ccc(F)cc3)c(C)nn2c(C)c1CCC(=O)NCc1ccc(Cl)cc1	?	i	i	i	i
CCOC(=O)C1CCCN(C(=O)C2CCN(c3nnc(C)c4c(C)n(-c5ccccc5)nc34)CC2)C1 (configuration not stated)	i	i	i	i	i
Cc1nn2c(-c3ccccc3)cc(-c3ccccc3)nc2c1-c1ccc(Cl)cc1	i	i	i	i	i
CCCCCOc1ccccc1CN1C(=O)C(=O)c2cc(C)ccc21	14µM	?	i	i	i	NLuc saturating=?;NLuc Km counter=?;FLuc ctr PMP22=i;S16 F2sN tox cnf=i;PMP22 txn conf=?
COCCNC(=O)c1cccc(Nc2nc3ccccc3n3nnnc23)c1	11µM	i	i	i	i	NLuc saturating=i;NLuc Km counter=?;FLuc ctr PMP22=i;S16 F2sN tox cnf=i;PMP22 txn conf=i
CCc1ccccc1NC(=O)CN1C(=O)c2ccccc2Sc2ncccc21	i	i	i	i	i
O=C(CCc1nnc2n(Cc3ccccc3Cl)c(=O)c3ccccc3n12)Nc1ccccc1	13µM	i	i	i	i	NLuc saturating=i;NLuc Km counter=i;FLuc ctr PMP22=i;S16 F2sN tox cnf=i;PMP22 txn conf=?
COCCn1c(CNC(=O)c2cccc(N(C)C)c2)nc2cccnc21	i	i	i	i	i
CC(C)Cn1c(=O)c2ccccc2n2c(-c3ccc(Br)cc3)nnc12	i	i	i	i	i
O=C(CN(c1cc(C(F)(F)F)ccc1Cl)S(=O)(=O)c1ccccc1)NCCc1ccccc1	?	i	i	i	i
CC(=O)Nc1cc(NC(C)=O)cc(-c2nc3ccccc3[nH]2)c1	7.3µM	i	i	?	i	NLuc saturating=?;NLuc Km counter=?;FLuc ctr PMP22=i;S16 F2sN tox cnf=i;PMP22 txn conf=i
COc1ccc(NC(=O)CSc2nc3ccccc3nc2N2CCOCC2)c(OC)c1	i	i	i	i	i
CN(C)c1ccc(C(=O)Nc2sc(Nc3ccccc3)nc2C(N)=O)cc1	i	4.6µM	i	i	i
COc1c(Cl)cc(C(=O)Nc2cccc(-c3nc4ccccc4[nH]3)c2)cc1Cl	?	i	i	i	i
Cc1ccccc1Nc1c(-c2ccc(N3CCOCC3)cc2)nc2ccc(Br)cn12	i	i	i	i	i
COc1ccc(CCn2c(=O)c3cccnc3n(CC(=O)Nc3ccc(C)c(F)c3)c2=O)cc1OC	?	i	i	?	i
COc1ccc2c(Sc3ccc(Cl)cc3)c(C(=O)NCCCN3CCCCC3)[nH]c2c1	?	i	?	?	i
Cc1oc(-c2cccc(Cl)c2)nc1CN1CCC(C(=O)NCCCN2CCN(c3ccccc3F)CC2)CC1	7.94µM	i	i	?	i
SMILES	PMP22 txn	pS6 MEF inh	GALK inhibitor	S16 F2sN tox	PTAP-TSG101 blk	others
COc1cc2nc(SCc3cccc(Cl)c3)n3nc(CCn4nc(C)cc4C)nc3c2cc1OC	i	i	i	i	i
O=S(=O)(c1ccccc1)n1nc(-c2ccc(Cl)cc2)nc1NCc1ccccc1	?	15µM	i	?	i
CCOc1ccccc1NC(=O)CN1C(=O)C(=O)c2ccccc21	?	2.6µM	i	i	i
Cn1c(SCc2ccccc2F)nc2c([nH]c3ccccc32)c1=O	i	i	i	i	i
O=C(CCc1nc(-c2cccs2)no1)Nc1cccc([N+](=O)[O-])c1	i	i	i	i	i
Cc1ccc(N(C)C(=O)Cn2ncc3c([nH]c4ccccc43)c2=O)cc1C	i	i	i	i	i
O=C(Nc1ccc2oc(-c3cc(Br)ccc3Cl)nc2c1)c1ccc2ccccc2c1	?	i	i	22.4µM	i
O=C(NCc1ccccc1Cl)c1ccc(Nc2nc3ccccc3n3nnnc23)cc1	18µM	i	i	i	i	NLuc saturating=i;NLuc Km counter=i;FLuc ctr PMP22=i;S16 F2sN tox cnf=i;PMP22 txn conf=?
CCCCNC(=O)c1cc(-c2ccc(OC)cc2)nc2n[nH]c(-c3cccc([N+](=O)[O-])c3)c12	?	i	i	15.8µM	i
CCCCn1c2ccc(F)cc2c2nnc(SCCN(CC)CC)nc21	15µM	?	i	i	i
Cc1ccccc1NC(=O)Cn1c(=O)n(Cc2ccc3c(c2)OCO3)c(=O)c2ccc(C(=O)NC3CCCCC3)cc21	11µM	i	i	?	i	NLuc saturating=i;NLuc Km counter=i;FLuc ctr PMP22=i;S16 F2sN tox cnf=24µM;PMP22 txn conf=15µM
CCN(CCCNC(=O)c1cc2c(=O)[nH]c3ccc(C)cc3c2s1)Cc1ccccc1	?	18.5µM	i	?	i
Cc1oc(-c2cccc(Cl)c2)nc1CN1CCC(C(=O)NCCCN2CCN(c3ccc(F)cc3)CC2)CC1	9.58µM	i	i	10µM	i

Bioassay records as filed in PubChem.
